Measured values from ChEMBL document CHEMBL4513216, “Probing the Open Global Health Chemical Diversity Library for Multistage-Active Starting Points for Next-Generation Antimalarials” (ACS Infect Dis, 2020).
The whole screen tested about 69,000 compounds, of which about 8,600 (12%) showed an effect of 50% or more. The entries come from a sample that favours strong results as a whole.

Test system: Plasmodium berghei
Assay: Screen against P. berghei liver stage (PbLuc), transformed with Luciferase, at 10uM
Type: functional, HepG2
Conditions: tested at 10 uM

| SMILES | INHIBITION [%] |
| --- | --- |
| CN1CC(=O)N(c2cccc(F)c2)CC12CCN(Cc1cncn1C)C2 (configuration not stated) | -15.7 |
| O=c1c(=CS(=O)(=O)Nc2ccc(Br)cc2)[nH]c(=O)n2cccc12 | 67.3 |
| CCCn1nc2c(cc1=O)CN(CC(=O)Nc1nnc(C)s1)CC2 | 26.3 |
| Cc1nc(-c2cc(Cl)cc3c2OC(CN)C3)c[nH]1 (configuration not stated) | 68.3 |
| Cc1ncc(CC(=O)N2CCC3(CCC(=O)N(CCO)C3)CC2)c(=O)[nH]1 | 46.1 |
| O=C1CCC2(CCN(Cc3cscn3)CC2)CN1C1CCC(O)CC1 (configuration not stated) | -60.7 |
| COc1ccccc1C1(CNc2ncc(S(N)(=O)=O)s2)CC1 | -10.9 |
| Cc1nnc(SCCCNc2cc(C3CC3)ncn2)s1 | 58.8 |
| Cc1ccccc1S(=O)(=O)NC(=O)CSc1ccc2c(c1)OCCO2 | 5.65 |
| CC(C)Nc1nc(O)cc(C2CC(=O)N(Cc3ccccn3)C2)n1 (configuration not stated) | -23.8 |
| COc1ccc(CC(=O)N2CC[C@@H](OC)[C@@H]2Cc2cccnc2)cc1 | 38.5 |
| COc1ccc(CCN2C(=O)O[C@@H]3CN(C4CCOCC4)C[C@@H]32)cc1 | -5.12 |
| Cc1ccc2[nH]c([C@H]3CCN(CC4CCCCC4)C3)nc2c1 | 51.9 |
| COc1ccc2cnn(CC(=O)NCC3CCCO3)c(=O)c2c1OC (configuration not stated) | 34.5 |
| Cc1ccsc1C(CNC(=O)c1cc(=O)c2ccccc2[nH]1)N(C)C (configuration not stated) | -38.6 |
| CC(C)(C)C(=O)N1CCC(c2cnc(-c3cn[nH]c3)cn2)CC1 | 3.62 |
| Cc1c(C(=O)N2CCC2)nnn1-c1ccc2ncccc2c1 | -24.8 |
| COc1ccc(CCC(=O)N2CCN(c3nc(C)ns3)CC2)cc1 | 6.7 |
| CN(C)c1ncc(-c2ccc(C(N)=O)cc2)c(C2CCNC2)n1 (configuration not stated) | 6.33 |
| Cc1cc(C2CCCN2C(=O)NCc2ccccn2)on1 (configuration not stated) | 48.5 |
| CN(CC1CCCCO1)c1ncnc2cc(F)ccc12 (configuration not stated) | 4.68 |
| O=C(c1ccco1)N1CCCC2(CN(Cc3ccoc3)CCO2)C1 (configuration not stated) | -8.25 |

| SMILES | INHIBITION [%] |
| --- | --- |
| CN1CCCC(c2cccc(CCC(=O)NCc3ccccn3)n2)C1 (configuration not stated) | 3.91 |
| COCCO[C@@H]1CCN(Cc2csc(C)n2)[C@H]1Cc1ccccc1 | 18.1 |
| N#Cc1ccc(N2CCN(c3ccc4nncn4n3)CC2)nc1 | -23.4 |
| O=C(CN1CCCC1COc1ccccc1)NCc1ccccn1 (configuration not stated) | 38.2 |
| Cc1cc(C)n(CC2CCCN2CC(=O)Nc2cc(C(C)C)no2)n1 (configuration not stated) | -6.44 |
| Clc1ccccc1CCN1CCN(c2ccc3nncn3n2)CC1 | 72.8 |
| O=C(CCN1CCC(C(=O)c2cc(F)ccc2F)CC1)NC1CC1 | -1.58 |
| O=S(=O)(N[C@H]1CC[C@H]1NC1Cc2ccccc2C1)c1cccnc1 | 68.3 |
| CCC(CC)NC(=O)Cn1cc(-c2ccccc2)cn1 | 48.4 |
| CSCc1cc(C(=O)NC2(C#N)CC2)ccc1F | 32.3 |
| COc1ccc(C(C)NC(=O)C2CCN(S(C)(=O)=O)CC2)cc1C (configuration not stated) | 68.1 |
| CN(Cc1nc2ccccc2o1)CC1CCCN1c1cccnn1 (configuration not stated) | 55 |
| Cc1cc(C)c2ncc(C#N)c(NC3CCN(CC(N)=O)CC3)c2c1 | -5.705 |
| CC1CCc2n[nH]c(C(=O)NCCCc3ccccn3)c2C1 (configuration not stated) | -41.8 |
| CC(C)c1nccn1-c1cncc(C2CCCN2Cc2cccnc2)n1 (configuration not stated) | 27.6 |
| Cc1cc(C)c(CNc2ncnc3ccccc23)c(=O)[nH]1 | 14.7 |
| CCS(=O)(=O)N1C[C@@H](c2nnc(C)o2)C[C@H]2OCC[C@H]21 | 18.7 |
| Cc1ccc2cc(C3(O)CCN(C(=O)CN4CCCC4)CC3)ccc2n1 | -9.67 |
| CCn1ccnc1CN(C)C(C(=O)O)c1ccc(C(C)(C)C#N)cc1 (configuration not stated) | 42.8 |
| Cc1ccc(OC2(C(=O)NC(C)Cc3ccncc3)CCNCC2)cc1 (configuration not stated) | 26.7 |
| CN(CCc1ccccn1)C(=O)Cn1cc(-c2ccccc2)nn1 | 6.23 |
| CNc1nc(CNC(=O)Nc2ccccc2OC(C)C)cs1 | 32.3 |

| SMILES | INHIBITION [%] |
| --- | --- |
| CC(NC(=O)CN1CCN(c2cccc(Cl)c2)CC1)c1ccco1 (configuration not stated) | 22.6 |
| OCC1CCC2(CC1)CN(Cc1ccsc1)Cc1ccccc1O2 (configuration not stated) | 51.5 |
| Cc1ccc(CN2CCc3c(COC(C)C)nn(C)c3C2)s1 | 22.2 |
| O=C(Nc1ccc(-c2nnc[nH]2)cc1)C1CCN1Cc1ccccc1 (configuration not stated) | -17.3 |
| CCOC(=O)N1CC(C)=C(C)CN1C(=O)Nc1ccc(Cl)c(Cl)c1 | 13 |
| O=C(c1ccc(F)c(F)c1)N1CCN2CCCC2C1 (configuration not stated) | 9.52 |
| CC(C)c1n[nH]c(C2CN(C(=O)c3cnccn3)CCO2)n1 (configuration not stated) | 48.4 |
| Cc1cc(C)nc(N2CCOC(c3cc(CCO)[nH]n3)C2)n1 (configuration not stated) | 2.99 |
| Cn1ccc(C(=O)NCCOc2ccc3c(c2)CCC3)cc1=O | -15.5 |
| CC(C)(CO)N1CCN(S(=O)(=O)CCCF)CC1 | -15.565 |
| O=C1CC(c2ccncc2)C2(CCN(CCO)CC2)N1 (configuration not stated) | 47.8 |
| CN(Cc1nccn1CC(F)(F)F)C(=O)c1ccc2c(c1)OCO2 | 6.33 |
| c1csc(CN2CCCn3cnc(COCC4CC4)c3C2)c1 | -1.55 |
| Cn1nnc2c1CCN(C(=O)C1CC1)C2COCCN1CCCC1 (configuration not stated) | -6.23 |
| Cc1nc(C)n(CC2CCCN(c3ncnc4sccc34)C2)n1 (configuration not stated) | 72.9 |
| CCc1nc(C2CCCN2C(=O)CCc2nc(C3CC3)no2)no1 (configuration not stated) | -9.19 |
| CC(C)(C)c1nc(CN(Cc2cccs2)C2CCS(=O)(=O)C2)no1 (configuration not stated) | 34.7 |
| COc1cc(NC(=O)N(C)CC2CC2)ncn1 | 1.84 |
| CN(C)c1nc2c(c(=O)[nH]1)Cc1ccccc1OC2 | 54.4 |
| CCC(Nc1cccc(OC)c1)C(=O)NCc1nc(C)cc(=O)[nH]1 (configuration not stated) | 36.4 |
| CC(=O)N1CCC(c2nccnc2Nc2cnccn2)CC1 | -21.6 |
| Cc1ccc(CN2Cc3c(C(=O)N4CCN(C)CC4)nn(C)c3C2)s1 | 3.25 |

| SMILES | INHIBITION [%] |
| --- | --- |
| CC(C)NC1CCc2c(ccc(=O)n2CCN2CCCC2=O)C1 (configuration not stated) | -20.1 |
| COCCC(=O)N1CCCC2(CCCN2Cc2ccccc2F)C1 (configuration not stated) | 19.5 |
| CN(Cc1ncc(-c2ccccc2C(=O)O)s1)c1ncccn1 | 12 |
| COCCCNC(=O)c1cc(-c2ccc(OC)cc2)nn1C | 3.19 |
| COC(=O)CC1C(=O)NCCN1c1nc2c(s1)c(C)nn2C (configuration not stated) | 51.1 |
| COc1ccc(OC)c(-n2c(COC(C)C)n[nH]c2=O)c1 | 45.4 |
| O=C(c1ccco1)N1CCC2(CCC(=O)N2Cc2ccncc2)CC1 | 8.74 |
| CN1C(=O)[C@@H]2CC[C@H]1CN(S(=O)(=O)c1ccc(Cl)cc1Cl)C2 | 24.3 |
| OCc1n[nH]c(-c2ccc(F)cc2)n1 | -17 |
| CCOc1ccc2[nH]c(=O)c(CN3CCCC3c3ccccn3)cc2c1 (configuration not stated) | 32.7 |
| COCCCC(=O)N(CCC(=O)O)Cc1ccc(F)c(F)c1 | 23.1 |
| COc1ccc(C2=CCN(C(=O)CN(C)Cc3ccoc3)CC2)cc1 | 53.5 |
| O=C(c1cccs1)N1CCC(n2nc(-c3ccco3)ccc2=O)CC1 | 50.6 |
| CN1CCC(N(CCc2ccccc2)C(=O)c2ccc(C#N)nc2)CC1 | 12.5 |
| O=C([C@@H]1C[C@@H]2CCN(Cc3ccoc3)C[C@H]2O1)N1CCCC1 | 26.7 |
| CCCC1CCCN(C(=O)Nc2ccc(F)c(C(N)=O)c2)CC1 (configuration not stated) | 53.8 |
| Cc1cc(C(=O)N(CC(F)(F)F)C2CCOCC2)c(C)o1 | 15 |
| Cn1cccc1C(=O)N1CCCCC1c1ccn2ccnc2n1 (configuration not stated) | -11.7 |
| Cc1ccc(C(=O)NS(=O)(=O)c2cc(F)ccc2F)c(=O)[nH]1 | -1.14 |
| Cc1nnc2n1CCN(CCOc1ccccc1C#N)C2 | 58.5 |
| Cc1ncccc1C(=O)N1CCC2(CCc3ccccc3C(=O)N2)C1 (configuration not stated) | 13.79 |
| Cc1cnc(CNS(=O)(=O)CCC2CCCO2)o1 (configuration not stated) | 57.7 |

| SMILES | INHIBITION [%] |
| --- | --- |
| CC(c1ccccn1)N(C)Cc1cc2cc3c(cc2[nH]c1=O)OCO3 (configuration not stated) | 21.8 |
| O=C1OCCN1CCN1CCCN(Cc2ccccc2F)CC1 | 15.1 |
| CN(C1CCCC1)C(C)(C)C(=O)NCCS(C)(=O)=O | 42.4 |
| N#CCCN(Cc1ccccn1)C(=O)c1cccc(CN2CCCC2)c1 | 61.8 |
| O=C(c1ccncc1F)N1CCCC1c1nc(-c2ccccc2)n[nH]1 (configuration not stated) | 16.8 |
| Cc1cc(NC(=O)N2CCN(C)CC2C)n(Cc2ccccc2)n1 (configuration not stated) | 43.4 |
| c1cnnc(-c2noc(CCN3CCCO3)n2)c1 | -8.51 |
| Cc1ncsc1C(=O)OCCN1CCCCCC1=O | -60.9 |
| O=C(Nc1ccccc1)N1C[C@@H]2C[C@H](C(=O)N3CCCC3)[C@H](C1)O2 | -13.2 |
| Cc1ccc(-n2ncc(C(=O)N3CCCC3c3cnn(C)c3)c2C)cc1 (configuration not stated) | 2.3 |
| CCc1c(C)sc2nc3n(CCN4CCOCC4)nc(SC)n3c(=O)c12 | 17.7 |
| CCn1cnnc1CNC(=O)N1CCCC1 | -3.2 |
| O=c1[nH][nH]cc1-c1ccnc(NCCN2CCCC2)n1 | 25.3 |
| Cc1ccc(C(=O)N2CC(Oc3ccccc3C)C2)s1 | 18.4 |
| O=C(CN1CCC(C(=O)c2cc(F)ccc2F)CC1)NC1CCCC1 | 51.3 |
| CN(C)C(=O)C1CCN(Cn2nc(-c3ccc(F)cc3)oc2=O)CC1 | 34.7 |
| Cc1nc(C(C)Nc2nc3c(s2)c(C)nn3C)n[nH]1 (configuration not stated) | 52.1 |
| CCc1nc(N)nc(N2CCCC3(CCOCC3)C2)c1C | 50 |
| Cc1ccc(NC(=O)CN(C)C(=O)c2ccc(-n3cccc3)nc2)nc1 | 68.9 |
